Bioassay records: PubChem, The Scripps Research Institute Molecular Screening Center
Only some compounds are listed: those with a hit (about 2.4% of all), similar ones and a draw of the others.
CHO-K1 Ca ag: counter-screen for M1 agonists: effect in parental CHO-K1 cells; Fluo-8 calcium fluorescence; scaled to maximal ATP response, vehicle zero; activation, % at 3 µM; 360,000 tested, 0.48% active; in the data active = activation above about 15%;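 also: untransfected CHO-K1 host cells lacking M1 receptor as counterscreen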
CHO-K1 Ca antag: M1 antagonist counterscreen hit in parental CHO-K1 cells; ATP-induced calcium, Fluo-8 fluorescence; inhibition, % at 3 µM; 360,000 tested, 0.6% active; AID 602250;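 active = inhibition above a per-plate cutoff, the plate's mean sample inhibition plus 3 SD, cut at about 24% in these data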;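 also: 0% = DMSO plus EC80 ATP and 100% = DMSO alone without ATP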
M1 ag: human M1 muscarinic receptor agonism | activation, % at 3 µM | CHO-K1 hM1, Fluo-8 calcium fluorescence, agonist mode; 0% DMSO, 100% acetylcholine EC100 | 360,000 tested, 0.33% active;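 active = activation above the run's mean compound activation plus 3 SD, cut at about 16% in these data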;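 also: peak over basal fluorescence ratio within a 140 s kinetic read after compound addition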
Target sequence (P11229 whole entry, looked up): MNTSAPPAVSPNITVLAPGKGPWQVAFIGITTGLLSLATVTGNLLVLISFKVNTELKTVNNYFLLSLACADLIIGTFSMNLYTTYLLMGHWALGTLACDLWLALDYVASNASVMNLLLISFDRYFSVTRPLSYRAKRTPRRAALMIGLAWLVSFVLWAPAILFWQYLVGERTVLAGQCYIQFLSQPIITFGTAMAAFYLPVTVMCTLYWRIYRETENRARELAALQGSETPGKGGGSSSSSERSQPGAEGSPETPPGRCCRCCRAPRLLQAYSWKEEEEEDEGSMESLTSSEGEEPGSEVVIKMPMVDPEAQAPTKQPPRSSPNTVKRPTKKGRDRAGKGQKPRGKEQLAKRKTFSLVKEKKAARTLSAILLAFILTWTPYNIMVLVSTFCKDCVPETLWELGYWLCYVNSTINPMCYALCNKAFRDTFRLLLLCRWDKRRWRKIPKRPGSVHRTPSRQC
M1 antag: antagonists of human M1 muscarinic receptor | inhibition, % at 3 µM | CHO-K1 hM1, Fluo-8 calcium fluorescence, ACh EC80 antagonist | 360,000 tested, 1.3% active | P11229 | AID 588852;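 active = percent inhibition above its own plate's cutoff, namely the mean of that plate's compound wells plus 3 SD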;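 also: peak over basal fluorescence ratio during 140 s after agonist addition; 0% = ACh EC80 plus DMSO and 100% = DMSO alone without agonist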
CHO-K1 Ca PAM: M1 PAM counterscreen hit in parental CHO-K1 cells; AID 602247; activation, % at 3 µM; ATP EC20, Fluo-8 calcium fluorescence; 0% at ATP EC20, 100% at ATP max; 360,000 tested, 0.02% active;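 active = activation above the run cutoff, the mean activation of all test compounds plus 3 SD, cut at about 40% in these data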;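 also: peak over basal fluorescence ratio in a 140 s read after ATP addition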
M1 PAM: human CHRM1 positive allosteric modulation; AID 588819; P11229; 360,000 tested, 0.088% active; CHO-K1 hM1, Fluo-8 calcium fluorescence, ACh EC20; 0% = ACh EC20, 100% = maximal ACh; activation, % at 3 µM; in the data active = activation above about 19%, passing the limit was not always enough
* marks the source's active call; other numbers are inactive results.

SMILES | CHO-K1 Ca ag | CHO-K1 Ca antag | M1 ag | M1 antag | CHO-K1 Ca PAM | M1 PAM
CCOP(=S)(OCC)Oc1cc(C)oc(=O)c1Cl | 0.8 | -14.8 | -2.5 | 4.7 | 14.9 | 7.5
CN1CCCC1C(O)(c1ccccc1)c1ccccc1 (configuration not stated) | 1.7 | -39.0 | -3.8 | 3.5 | 22.2 | -6.8
O=[N+]([O-])c1cc(Cl)c(O)c(-[n+]2c(-c3ccccc3)cc(-c3ccccc3)cc2-c2ccccc2)c1 | -0.2 | -4.0 | 0.7 | -12.2 | 8.3 | 6.9
COc1cccc(C(=O)C2CCCN(Cc3ccc(F)cc3)C2)c1 (configuration not stated) | -0.4 | -8.5 | -10.4 | 21.2 | 5.5 | -21.0
COc1ccc(C(=O)C2CCCN(Cc3cccc(C)n3)C2)c(OC)c1 (configuration not stated) | 4.6 | -21.0 | -7.0 | 46.0* | 25.1 | -22.8
N#CC(CCN1CCOCC1)(c1ccccc1)c1ccccc1 | 0.6 | -10.9 | -5.8 | 41.5* | 13.4 | -20.3
Cc1ccc2nc(N3CCC(C(=O)N4CCC5(CC4)OCCO5)CC3)sc2c1 | 0.7 | -2.2 | -6.5 | 1.2 | -2.6 | -0.6
CC(=NNC(=S)N1CC2CCC(CC2)C1)c1nccs1 | -0.4 | 5.8 | -5.3 | 3.7 | -8.1 | -2.4
Cc1ccccc1C(O)(Cc1ccccc1)C1CN2CCC1CC2 (configuration not stated) | 1.4 | -9.3 | -6.0 | 98.5* | 19.8 | -26.1
CCOP(=S)(OCC)Oc1cc(C)oc(=O)c1 | 0.7 | -2.8 | -1.7 | 1.0 | -2.2 | 29.1*
COC(=O)C1=C(c2ccccc2)C[C@@H]2CC[C@H]1N2C(=O)NCc1ccccc1 | -0.2 | -5.9 | -10.3 | -11.6 | -6.1 | 8.5
O=c1[nH]c(=O)n(C2CCCCC2)c(O)c1/C=C/C=Nc1ccccc1 | 17.6* | -4.3 | 17.7* | 1.3 | 3.4 | -2.4
CN(C)P(=NC(=S)c1cccn1C)(N(C)C)N(C)C | -0.3 | -20.7 | -11.5 | 32.9* | 1.9 | -23.9
O=P(Nc1ccccc1)(Nc1ccccc1)Oc1cccc(Cl)c1 | 41.5* | 2.9 | 9.5 | 30.3 | 5.4 | -20.0
COC(=O)C1=C(c2ccc(OC)c(OC)c2)C[C@@H]2CC[C@H]1N2C(=O)N1CCCC1 | -0.5 | -22.3 | -2.4 | -4.3 | 11.3 | 6.5
COC(=O)C1=C(c2cc3ccccc3o2)C[C@@H]2CC[C@H]1N2C(=O)NCCNC(C)=O | 1.6 | -1.4 | -12.4 | 32.5* | 0.1 | -24.4
O=C(COc1ccc(Cl)cc1)N(c1ccc(Cl)cc1)C1CN2CCC1CC2 (configuration not stated) | 2.4 | -7.4 | -3.9 | 44.4* | 2.5 | -20.9
CC1=C2CCC3C(CCC4=CC(=O)CCC43C)C2CC1 (configuration not stated) | 0.2 | -10.2 | -0.7 | -3.7 | 14.6 | -3.9
C[C@]12CCC3C(CC[C@@H]4C[C@@H](O)CC[C@]34C)C1CC[C@@H]2O (some centres not stated) | 1.5 | -7.2 | -2.5 | -6.6 | 3.8 | 0.5
Fc1ccccc1CNC1CN2CCC1CC2 (configuration not stated) | 0.3 | -7.2 | -7.8 | 45.4* | 7.4 | -20.0
COC(=O)C1=C(c2cccc(C#N)c2)C[C@@H]2CC[C@H]1N2C(=O)NC1Cc2ccccc2C1 | -1.4 | -8.5 | -14.0 | -7.2 | 4.6 | 6.8
OC(Cn1c2ccccc2c2ccccc21)C[n+]1cccc2ccccc21 (configuration not stated) | -0.1 | -11.5 | -6.9 | 62.6* | 24.0 | -21.9
CCCCCCn1c(O)c(C=Nc2c(C)n(C)n(-c3ccccc3)c2=O)c(=O)[nH]c1=O | -0.4 | 6.3 | -5.6 | 46.9* | -4.0 | -17.9
CN1CCCN(C(=O)COc2ccc(F)cc2F)CC1 | 4.9 | -5.0 | -5.0 | -14.4 | 3.8 | 9.3
O=c1[nH]c(=S)n(-c2ccccc2F)c(O)c1C=NCCN1CCNCC1 | 0.2 | -8.0 | -11.0 | -4.0 | -7.1 | -2.5
SMILES | CHO-K1 Ca ag | CHO-K1 Ca antag | M1 ag | M1 antag | CHO-K1 Ca PAM | M1 PAM
COC(=O)C1=C(c2ccc(F)cc2OCc2ccccc2)C[C@@H]2CC[C@H]1N2C(=O)NCCc1ccc(F)cc1 | 1.1 | -20.6 | -5.9 | -12.4 | 23.7 | -3.1
O=C(Cc1ccccc1)OCC(=O)N1CCN(S(=O)(=O)c2ccc(Cl)cc2)CC1 | 1.7 | 8.0 | 1.2 | -2.5 | -12.2 | 0.8
NN=C1C(Cl)=C(Cl)C(Cl)=C1Cl | -0.5 | -8.0 | -7.4 | -6.0 | -6.6 | -7.3
CCc1ccccc1NC(=O)CN1CCN(C(=O)COc2ccccc2C#N)CC1 | 12.1 | 20.0 | 0.8 | 4.9 | -12.4 | -0.5
O=C(NCCO)c1nsnc1NCCCl | 0.1 | -6.5 | 3.8 | -1.5 | -1.9 | 0.3
Cc1cnc[nH]1 | 1.6 | -25.7 | -1.8 | -12.8 | 19.0 | 6.7
CCC(=NCc1ccco1)c1c(O)n(-c2ccccc2)c(=O)[nH]c1=O | -0.6 | 29.4* | -2.4 | -0.8 | 6.6 | 6.1
O=c1c2ccccc2nc(-c2ccc([N+](=O)[O-])cc2)n1-c1ccccc1 | 0.2 | -7.5 | -4.5 | 7.2 | 15.8 | -1.4
COc1ccccc1C1=NCc2nnc(C)n2-c2ccc(Cl)cc21 | 0.6 | 30.6* | -6.2 | 11.2 | -3.1 | -3.8
C[N+]12CCC(CC1)C(C(O)(c1ccccc1)c1cccs1)C2 (configuration not stated) | 1.8 | -13.4 | -8.3 | 99.5* | 25.3 | -22.6
Cc1ccccc1-n1c(-c2ccc([N+](=O)[O-])cc2)nc2ccccc2c1=O | 0.6 | -2.5 | -10.3 | 49.5* | 10.2 | -29.3
CCN(CC)c1ccc(CNCCc2ccccc2F)cc1 | 7.7 | -9.1 | -8.0 | 56.4* | 10.6 | -27.5
CN1CCc2c(C#N)c(Cl)nc(Cl)c2C1 | 0.1 | 32.0* | -0.7 | 2.5 | -16.8 | 10.7
CCN(CC(=O)Nc1ccc(C#N)c(Cl)c1)CC(=O)NC1CCS(=O)(=O)C1 (configuration not stated) | 0.4 | 25.3* | 4.4 | 10.8 | -18.2 | 10.1
COc1c(C)cc(C(=O)C2CCCN(C3CCOCC3)C2)cc1C (configuration not stated) | 1.0 | -13.4 | -3.9 | 55.1* | 11.3 | -17.3
CN1c2ccc([N+](=O)[O-])cc2CC2(C(=O)NC(=O)NC2=O)C1c1ccccc1 (configuration not stated) | -0.4 | 0.6 | -4.5 | -14.2 | 3.3 | 6.5
CCOC(=O)C(O)(c1ccc(NC(=S)NC(=O)c2ccc(Cl)cc2Cl)cc1)C(F)(F)F (configuration not stated) | 7.8 | 15.7 | 21.2* | 25.4 | 8.4 | -1.1
C[C@H](CO)N1C[C@H](C)[C@@H](CN(C)C(=O)Oc2ccc3ccccc3c2)OCc2cnnn2CCCC1=O | 0.8 | -4.9 | -10.5 | -1.1 | 14.6 | -0.9
c1ccc2c(c1)CN(Cc1ccc3c(c1)OCO3)Cc1cnnn1-2 | -0.3 | 27.3* | -7.2 | -4.1 | -0.3 | -0.2
COc1ccc(-n2c(-c3ccccc3Br)nc3ccccc3c2=O)cc1 | 0.3 | -13.3 | -11.7 | 24.2 | 9.9 | -22.4
C(#CCN1CCCCC1)COCc1ccccc1 | 2.4 | -2.5 | -6.5 | 16.3 | 9.7 | -5.4
